Source: ChEMBL document CHEMBL4296182, “CO-ADD screening of NIH NCI Diversity Set V”

What follows are compounds tested on Staphylococcus aureus (assay: Antibacterial activity against Staphylococcus aureus MRSA ATCC 43300 (CO-ADD:GP_020); MIC in CAMBH media using NBS plates, by Resazurin F(560/590)). Conditions: Concentration 20 uM, ASSAY_TEST Inhibition of Bacterial Growth, detection method Resazurin, Fluorescence (ex560/em590), MEDIA CAMHB, plate type 384well, CORNING #3640, time 18 hr.
Assay type: functional

Row | SMILES | Inhibition
1 | Cc1cc(O)c(C(C)C)cc1NC(=O)Nc1cccc2ccccc12 | -3.74%
2 | O=S(=O)(Oc1ccc(Cl)cc1)c1cccc2cccnc12 | 11.37%
3 | CN(NC(=O)C(=O)NCc1ccco1)C(=O)NC1CCCCC1 | 1.27%
4 | CCCCCC(=O)N1CCCCC1 | 5.23%
5 | Cn1c(=O)c2nc(CCCc3ccc([N+](=O)[O-])cc3)[nH]c2n(C)c1=O | 7.08%
6 | CCOC(=O)c1nn(C)c2[nH]c(=O)n(C)c(=O)c12 | 7.94%
7 | Cn1cnc([N+](=O)[O-])c1Sc1nnc(-c2cccnc2)n1C | 12.02%
8 | CCOP(=O)(OCC)/C(C#N)=C/c1ccc([N+](=O)[O-])cc1 | 10.14%
9 | O=[N+]([O-])c1ccccc1/C=C/C=N/N=C/c1ccccc1O | 0.05%
10 | O=C(CN1CCOCC1)N1CCOCC1 | 15.46%
11 | CSc1nsc(NN)n1 | 4.83%
12 | CNc1ncnc2c1cnn2C1CCCCO1 (centres undefined) | 3.48%
13 | CC(C)(C)n1nc(C2CC2)cc1NC(=O)Nc1ccccc1 | 5.22%
14 | Cc1ccc(S(=O)(=O)NNC(=O)C23CCC(CC2)C3)cc1 | -6.52%
15 | CCCN(CCC)CC(=O)N1CC(=O)Nc2ccccc21 | -18.07%
16 | Nc1ccc(S(=O)(=O)NCC2CCCCO2)cc1 (centres undefined) | 11.97%
17 | Cc1nn(-c2ccccc2)c2c1C(c1ccc([N+](=O)[O-])cc1)C(C#N)=C(N)O2 (centres undefined) | 11.47%
18 | Nc1nnc(-c2cccnc2)s1 | -3.99%
19 | CCOC(=O)c1ccc(NC(=O)Oc2cc(C)c(Cl)cc2C(C)C)cc1 | 20.21%
20 | CC(=O)Nc1c(C)cc(OCC(=O)O)cc1C | 2.34%

Row | SMILES | Inhibition
21 | COc1cc(CC(=O)C(=O)O)oc(=O)c1 | 12.14%
22 | Cc1cccc2c1c1ccc3c(c1n2C)C(=O)C=CC3=O | -3.83%
23 | CC(=O)CC(=O)Nc1ccc2ccccc2c1 | -8%
24 | CC(=O)OCc1cc(-c2nc3ccccc3nc2O)nn1-c1ccc(Cl)cc1 | 8.25%
25 | C=CCOc1c(CCC)cc(CCC)cc1C(N)=O | 13.21%
26 | C=CCOCCN(CC)CC | -2.28%
27 | CCOC(=O)C(Cc1ccc(O)cc1)Nc1nc2ccccc2o1 (centres undefined) | 27.08%
28 | Cc1cc(=O)[nH]c(N)n1 | 9.55%
29 | Cc1ccc(NC(=O)N2CCN(C)CC2)cc1NC(=O)N1CCN(C)CC1 | 2.62%
30 | Sc1nccn1-c1c(Cl)cccc1Cl | 10.46%
31 | CC1=NC(C)(C)CC2CCC(O)C12 (centres undefined) | 15.01%
32 | CC(C)Oc1ccc(C(=O)O)cc1 | 3.26%
33 | COc1cccc(/C=C/c2nccc3ccccc23)c1OC | 13.01%
34 | O=C(O)c1cc2cc(OCc3ccccc3)ccc2[nH]1 | 6.76%
35 | O=C(Nc1cccc([N+](=O)[O-])c1)c1cc2ccccc2cc1O | -1.88%
36 | O=C(O)C1C2OC3C(OC(=O)C31)C2Br (centres undefined) | 25.96%
37 | Cc1n[nH]c2nc(N)nn2c1=O | -4.36%
38 | CC1=CC(=O)CC(C)(C)C1(O)/C=C/C(C)=C/C(=O)O (centres undefined) | -9.32%
39 | Cn1c2c(c(=O)n(C)c1=O)NC1(N2)C(=O)Nc2ccccc21 (centres undefined) | 7.94%
